In PubChem BioAssay AID435019 (Southern Research Specialized Biocontainment Screening …, 2010):
About 1,200 (52%) of roughly 2,300 compounds were called active. So high a share suggests a set chosen from earlier hits. Some of the results follow. Entries with a potency or affinity are not part of this list. Unmarked numbers belong to inactive results. No rule for the calls is given here.

assay: mammalian cell cytotoxicity, dose response, cytotoxicity control for M. tuberculosis inhibitor project (AID 435019); details: cytotoxicity counter-screen; series mostly up to 40 µM; viability: at the top concentration;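 also: 0% = background wells and 100% = vehicle-treated cells; lower values mean fewer viable cells so more cytotoxicity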

Compound | viability [%]
COc1ccccc1N1CCN(/N=C/C(Cl)=C/c2ccccc2)CC1 | 84.9
OCCN(/C=N/c1nc(-c2ccc(Br)cc2)cs1)CCO | 91.9
CCOC(=O)c1cc2cc3ccccc3cc2oc1=O | 95.8
CCOC(=O)c1cnc(SC2CCc3ccccc3C2=O)nc1N (centres undefined) | 89.5
CC(Oc1cc2oc(=O)c3c(c2cc1Cl)CCCC3)C(=O)NCc1ccccn1 (centres undefined) | 81.3
CCOC(=O)C1CCN(c2cc3c(cc2NC(=O)c2ccccc2Cl)n(C)c(=O)n3C)CC1 | 95.7
CCN(CC(=O)NCc1cccs1)C(=O)c1ccc([N+](=O)[O-])o1 | 87.3
CC1=NN(c2ccc(C)c(C)c2)C(=O)/C1=C\C=C\c1ccc([N+](=O)[O-])o1 | 96.5
CC(C)=N/N=C1/NC(=O)C(Cc2ccccc2)S1 (centres undefined) | 98.5
Cc1cc(Nc2ccccc2)c2c([N+](=O)[O-])ccc(C)c2n1 | 101
Cc1ccc(N/N=C/C=C/c2ccco2)cc1 | 94.5
O=c1c2cc(-c3ccccc3)sc2ncn1/N=C/c1ccco1 | 99.8
CCOC(=O)c1nc2sc3c(c2c(=O)[nH]1)CCC(C)C3 (centres undefined) | 97.1
CCOC(=O)CCCNC(=O)COC(=O)c1cc(Br)c(Br)s1 | 100
CCOC(=O)CSc1nn(-c2ccccc2)c(=S)s1 | 97.1
CCOC(=O)CSc1nnc(SCCN2C(=O)c3ccccc3C2=O)s1 | 104
Cc1ccc2c(c1)C1C[N+](C)(CC(=O)c3ccc(Cl)cc3Cl)CCC1N2C(=O)c1ccc(F)cc1 (centres undefined) | 90
COC(=O)COc1ccc(-c2ccccc2)cc1C=O | 91.1
CCCCCCCCSc1nnc(CSc2nc3nc(C)cc(C)n3n2)o1 | 93
Cc1cc(C)c2cc(C(=O)Nc3ccc(C)c(F)c3)[nH]c2c1 | 97.5
COC(=O)c1ccc(N/C(C)=C/C(=O)c2ccc(C)o2)cc1 | 95.1
Cc1ccccc1NC(=O)Cc1nc(COC(=O)/C=C/c2ccccc2)cs1 | 87.3
COC(=O)c1cc(/C=C/c2ccccc2)on1 | 103
N#Cc1c(SCC(N)=O)nsc1SCc1ccccc1Cl | 102
O=C(CN1CCN(c2nc(-c3ccc(F)cc3)cs2)CC1)NCc1ccc2c(c1)OCO2 | 82.4

Compound | viability [%]
CCCCOc1ccc(-c2nnn(C(C)C(=O)OCC)n2)cc1 (centres undefined) | 94.5
Cc1cccc(N2CCN(CC(=O)Nc3nccs3)CC2)c1C | 83.5
CC1CCc2c(C(=O)Nc3nccs3)csc2C1 (centres undefined) | 90
Nc1ccc2cc(Br)ccc2c1 | 89.6
COC(=O)c1ccc(N/N=C/c2cc([N+](=O)[O-])cc(OC)c2O)cc1 | 92.8
CC1CCN(C(=O)c2ccc(-c3ccccc3Cl)o2)CC1 | 82.7
COC(=O)Cc1ccc(NC(=O)c2ccc(Br)o2)cc1 | 90.5
CCOC(=O)CSCC(=O)N1CCC(Cc2ccccc2)CC1 | 96
Cc1cccc(OCC(=O)NNC(=O)c2cc3ccccc3oc2=O)c1 | 94
COc1ccc(OC(=O)c2cc3cc(Cl)ccc3oc2=O)cc1 | 106
Cn1c(SCc2ccccc2)nc(N)c(N=O)c1=O | 90.2
CCOc1ccc(NC(=O)CSc2cn[nH]n2)cc1 | 97.2
CCOc1ccc(N=CNc2ccc(OCC)cc2)cc1 | 102
Cc1ccc(C(=O)N/N=C/C=C/c2ccccc2)cc1 | 99.6
COc1ccc(OCCCC(=O)OC(C)C(=O)Nc2ccccc2[N+](=O)[O-])cc1 (centres undefined) | 99.7
CCOC(=O)COn1c2c(c3c4no[n+]([O-])c4ccc31)CCCC2 | 92.7
Cc1cc(O)c(/C=N/Nc2cccc(Cl)c2)c(=O)o1 | 93.5
Cc1cc(=O)n2[nH]c(Nc3cccc(Cl)c3)nc2n1 | 83.3
COc1ccc(N2C(=O)C(Cl)=C(Nc3ccccc3O)C2=O)cc1 | 81
Nc1cnc(-c2ccccc2)nc1Cl | 84.9
COc1ccc2[nH]c(=O)c(CNc3cccc(C)c3)cc2c1 | 90.8
c1nc2n(n1)C1=C(CCCC1)C1(CCCCC1)N2 | 88.2
O=c1oc(-c2ccccc2[N+](=O)[O-])nc2ccccc12 | 99
CCOC(=O)c1ccc(NC(=S)NCCc2ccc(F)cc2)cc1 | 90.5
Cc1ccc(CN2C3CCCC2CC(NC(=S)NCc2ccccc2)C3)cc1 (centres undefined) | 80.5

Compound | viability [%]
O=C(CCSc1ccc(Cl)cc1)NC12CC3CC(CC(C3)C1)C2 | 85.2
O=C(Oc1ccccc1)c1ccccc1OS(=O)(=O)c1ccccc1 | 92.2
Cc1cc(N2CCN(C(=O)Nc3ccccc3C#N)CC2)c2ccccc2n1 | 87.4
COc1cc(/C=C2\C(=O)N(c3ccc(S(N)(=O)=O)cc3)N=C2C)ccc1OC(=O)c1ccco1 | 95.2
CSc1nsc(SCC(=O)Nc2ccc(F)cc2F)n1 | 91.6
CC(OC(=O)c1cnc2ccccc2n1)c1ccccc1Cl (centres undefined) | 94.4
Cc1nc(N2CCN(c3ccccn3)CC2)c2c(C)c(C(=O)N3CCN(c4ccc(F)cc4)CC3)sc2n1 | 81.2
CCOc1ccc(NC(C)c2cc(Cl)ccc2O)cc1 (centres undefined) | 89.1
CCOc1ccc(-n2c(O)c(/C=N/Nc3nnc(C)c(=O)[nH]3)c3ccccc3c2=O)cc1 | 85.7
CCc1ccc(Nc2n[n+](C)c(-c3ccncc3)s2)cc1 | 89.4
Cc1nc2ccc(NC(=O)c3ccc([N+](=O)[O-])cc3[N+](=O)[O-])cc2s1 | 99.5
Cc1ccc(C(=O)Nc2ccc3c4c(cccc24)CC3)cc1[N+](=O)[O-] | 89.8
O=C1c2ccccc2CC1Sc1nnc(-c2ccncc2)o1 (centres undefined) | 97.9
CC(C)NCC(O)c1ccc(O)c(O)c1 (centres undefined) | 97.2
CSc1ccccc1C(=O)NC1CCSc2ccccc21 (centres undefined) | 93.4
Cc1ccc(C)c(N/C(N)=N/c2nc(C)cc(C)n2)c1 | 80.5
CON(C)c1nc(C2CCCCC2)c2cc(C)ccc2n1 | 82.3
C/C=C(\C)C(=O)Nc1cccc(C2=NOC3(C2)C[C@H](C(N)=O)N(C(=O)c2cc([N+](=O)[O-])cc([N+](=O)[O-])c2)C3)c1 (some centres undefined) | 99.2
CC(C)CCNC(=O)C(c1ccc(O)cc1)N(C(=O)C1COc2ccccc2O1)c1cccc(O)c1 (centres undefined) | 87.2
CCOC(=O)COc1ccc(/C=C2\NC(=S)N(CC)C2=O)cc1 | 90.3
Cc1cc2c(ccc3c2no[n+]3[O-])nn1 | 107
O=C(c1ccc(-c2cccc(C(F)(F)F)c2)o1)N1CCN(c2ccccc2O)CC1 | 98.3
COC(=O)C(C)Oc1ccc2c(c1)O/C(=C\c1ccco1)C2=O (centres undefined) | 95.4
CCOC(=O)C(C)Oc1ccc(OCc2ccccc2)cc1 (centres undefined) | 93.8
